# Laboratory results: the supplement of paper PMC5499739
# Whole data set: some 16,000 sequences, median “Z-score” near -0.37, cut for the highest 2% near 3.1. This excerpt belongs to a sample that is enriched for the highest values.
# Test system: RBM10 RRM1-ZnF-RRM2 (GST-tagged construct)
# Assay: RNAcompete 7-mer binding Z-score; higher = stronger binding preference
# Protocol: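 RNAcompete: 20 pmol GST-tagged RBM10 RNA-binding constructs were incubated with a designed RNA pool of about 241,000 sequences up to 41 nt (1.5 nmol) on glutathione beads for 30 min at 4 °C and washed. Bound RNAs were identified by microarray hybridisation. Each RNA 7-mer is scored by a one-sided Z-score of its enrichment, computed over probes that contain the 7-mer within longer pool sequences.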
row,Sequence,RNAcompete 7-mer binding Z-score
1,GUGGGCC,1.58
2,UCGGGAG,1.18
3,CAAUGGG,3.4
4,AUGGGAG,3.64
5,GAGGAAG,3.52
6,GGAGGUG,3.64
7,AAGUGUC,-0.322
8,CUUUCCG,-0.777
9,CCAGGGU,1.18
10,AAUGGGG,4.38
11,AGUGGGC,2.96
12,GCGUGGG,3.66
13,CCCCCCA,-0.38
14,UCGGCUA,-0.537
15,CGUCAUA,-0.519
16,AUUGGUG,1.84
17,GGGGGGG,2.58
18,GGCGGGU,2.57
19,CGGAAAG,1.91
20,GAAGGAC,2.8
21,AGAUGCU,-0.777
22,UACGGGU,2.02
23,CAUGGGA,2.16

row,Sequence,RNAcompete 7-mer binding Z-score
1,GAUCGCG,-0.0925
2,GUCCGUA,-0.471
3,UGCUGCG,-0.34
4,CAGUACA,-0.0816
5,GUCGUCU,-0.417
6,UAGUGGA,1.52
7,UUUGCCG,-0.766
8,AAAGCAA,0.563
9,GGUUGGG,4.42
10,UGAGGAG,1.94
11,CCUCCAA,-0.857
12,UUCCGGG,0.341
13,CGAUUUA,-0.704
14,CUGCUCU,-0.923
15,GGACAGU,1.01
16,GGGCGGA,3.09
17,AAAGGUC,1.46
18,GGGUAAA,3.9
19,GAGUAGG,3.6
20,UUUGGAU,-0.125
21,ACUAGAA,-0.187
22,CAUAGGG,2.13
23,CGGGAAU,1.31

row,Sequence,RNAcompete 7-mer binding Z-score
1,CAGGGUA,2.88
2,UAAGGGG,3.11
3,GCGUGAG,1.01
4,AGAAUGG,3.51
5,GAGGAUG,2.57
6,CUGGGAU,0.964
7,ACAAUCG,-0.173
8,ACAGGGC,2.36
9,GUCGCGU,-0.0124
10,GACUGUG,-0.198
11,CGGGGUC,1.9
12,CGGGUCC,0.723
13,CCAUUUU,-1.08
14,GGGUGAU,3.16
15,CGCAAGG,0.341
16,AAGAUAA,-0.0233
17,UACUCGC,-0.548
18,CCGUCCA,-0.704
19,AGGAUGC,0.887
20,AGGGUAU,3.41
21,CGGGUGC,1.94
22,CGCUAAU,-0.628
23,CUGGGGC,0.956

row,Sequence,RNAcompete 7-mer binding Z-score
1,CGGUGAA,0.723
2,ACCCAGG,-0.173
3,ACCCUCA,-0.846
4,AAGGAAA,3.21
5,ACGAGGU,1.36
6,CUAUCGA,-0.781
7,UGGGUAU,2.2
8,GAUAUGG,3.32
9,AAGGGGG,3.91
10,CGGAGCA,1.02
11,GAUUGCC,-0.672
12,GGGCGAG,3.88
13,CGAUAUC,-0.5
14,UAGGGUG,4.51
15,GGAGGUU,2.23
16,UCGUGCG,-0.027
17,CUGUCCU,-0.817
18,CAGGUAG,2.68
19,GGAGUGA,2.63
20,GUCGUCC,-0.377
21,GGGUAAC,2.47
22,CGAUAAU,-0.256
23,CUCGCGU,-0.635

row,Sequence,RNAcompete 7-mer binding Z-score
1,GGGGAUU,2.36
2,GAAGGCG,2.66
3,GGGGGGU,3.13
4,UGGGCGC,0.989
5,AGAAGCU,-0.508
6,ACAUCCU,-0.839
7,ACAGUUC,-0.672
8,ACGAGGG,3.71
9,UAAAGGA,1.64
10,CGGAGGU,2.46
11,GUUGCAU,-0.227
12,AUGGAGG,4.33
13,UGAAGGG,3.56
14,GUUAGGC,1.25
15,GAGGGCG,2.81
16,UGCACAU,-0.362
17,CCUUUCC,-0.887
18,CAAGGUG,2.13
19,UCGGCCG,-0.795
20,GCGACGC,-0.253
21,GGGAAUG,3.43
22,AUGGAAG,3.16
23,CCGGGUA,0.814

row,Sequence,RNAcompete 7-mer binding Z-score
1,UCGCGUU,-0.602
2,AAUAUGG,1.27
3,GGGGUUC,1.83
4,AUCAGCA,-0.395
5,CGUCACU,-0.515
6,GGUGGGC,3.19
7,GUGUGGA,2.7
8,GAUAUGA,0.643
9,GGAAGGA,4.61
10,UGGGGGC,3.18
11,CACGGGG,2.77
12,CCGUAUC,-0.876
13,AGGGAUU,2.37
14,AGAGCGG,1.46
15,UGGGUAG,3.34
16,AGAAGGG,4.09
17,AGGGUUU,2.4
18,CGGGGUG,3.36
19,GGCGGGG,3.64
20,GAGGGUG,3.5
21,UGAGCGG,2.06
22,GUUCACG,-0.355
23,UGACACA,-0.315

row,Sequence,RNAcompete 7-mer binding Z-score
1,GGAAGGC,3.04
2,GCAGGAU,1.22
3,AGCAUUU,-0.726
4,GUGGCCA,0.403
5,UACUUUA,-0.948
6,CGGUGGU,1.62
7,GGCUUCA,-0.428
8,CGGAGCG,1.45
9,GAAUCUG,-0.632
10,UGGUAAG,1.73
11,AGGGUGA,4.25
12,GAUAAGG,3.81
13,GCCAAAC,-0.573
14,AAUAGGG,3.5
15,GAGGGUU,2.88
16,GGCCGGU,0.279
17,UAUGUCC,-0.785
18,AGGGGUA,3.66
19,CCGGGGG,1.4
20,AAGAGGU,1.66
21,CACCAUC,-0.734
22,UCUCGGA,-0.329
23,AUAGGGA,2.9

row,Sequence,RNAcompete 7-mer binding Z-score
1,UGGUGAU,0.727
2,GAACAGG,3.18
3,AACCGUG,-0.00148
4,CGCGAAC,-0.435
5,GGUGGUC,2.11
6,GAGGGUA,4.4
7,AGAGAGG,1.58
8,AAAGCCU,-0.734
9,CGGGUAU,1.39
10,AAUGGAG,3.01
11,UCUUCGG,-0.657
12,CUAACCC,-0.766
13,CCGGCAC,-0.388
14,AAUGCGA,0.286
15,GGAGGGA,3.6
16,GGGUGGC,2.45
17,UAAUGGA,1.64
18,GUGGUAU,1.08
19,UGGAGGC,2.16
20,AACUCGU,-0.861
21,CGAGGUA,1.8
22,UGGUAGA,1.89
23,AAAGGUG,3.5
